{"source": "PubChem BioAssay (Tox21)", "note": "Several values for one entry are separate records, joined by “and”; a condition that tells them apart may be missing. Equal entries are not always repeated. Records with an inconclusive call do not appear. Where a call stands in place of a potency, no number is given. Activity calls are given as the source filed them. Calls come from the whole dose curve; as a rule, active = well fitted cell-killing curve with a large enough effect in the repeat runs; inconclusive = weak or mixed curves, or effect the other way; inactive = no such curve, though single readings can be large or run the other way. Potency is the fitted concentration of half-maximal effect."}
{"assay": "qHTS assay for identifying genotoxic compounds that show differential cytotoxicity against isogenic chicken DT40 cell lines with known DNA damage response pathways - Rev3 mutant cell line (AID 743014); note: nearly all actives have a fitted effect of over 55% in size", "settings": "chicken DT40 Rev3-/- viability, CellTiter-Glo, 40 h; series mostly up to 68.4 µM", "description": "National Center for Advancing Translational Sciences [NCATS]\nNIH Chemical Genomics Center [NCGC]\nU.S. Environmental Protection Agency [EPA]\nNational Institutes of Environmental Health Sciences [NIEHS]\nNational Toxicology Program [NTP]\nU.S. Food and Drug Administration [FDA]\nDNA repair pathways play a critical role in cellular homeostasis by repairing DNA damage induced by endogenous processes and xenobiotics. Isogenic chicken DT40 cell lines deficient in different DNA repair pathways can be used to identify genotoxic compounds and aid in characterizing the nature of the DNA damage induced. Two DNA repair-deficient cell lines with disrupted genes, Rad54/Ku70 or Rev3, were used to screen the Tox21 10K compound library. Possible genotoxicity was based on the presence of a significant increase in cytotoxicity in one or more of the DNA repair-deficient cell lines compared to that observed in the parental DNA repair-proficient cell line. CellTiter Glo viability assay (Promega, Madison, WI) was used to measure cell viability in these cells after compound treatment. This assay includes the data from the Rev3 mutant cell line.\nTox21 Assay Protocol Summary:\n300 DT40 mutant cells in 5 uL/well were dispensed into white, solid-bottom 1536-well plates using a Multidrop Combi (ThermoFisher Scientific, Waltham, MA) dispenser. After the assay plates were incubated at 37 C/5% CO2 for approximately 0.5 hour, 23 nL of compounds dissolved in DMSO, positive controls or DMSO only was transferred into the assay plate by a pintool work station (Kalypsys, San Diego, CA). The assay plates were incubated at 37 C/5% CO2 for 40 hours. After 5 uL per well of CellTiter-Glo reagent was added into each well of the assay plates, the plates were incubated for 30 min at room temperature and the luminescence intensity of the plates was measured using a ViewLux (PerkinElmer, Shelton, CT) plate reader."}
{"smiles": "c1csc(C2(N3CCCCC3)CCCCC2)c1", "Potency": "inactive"}
{"smiles": "OCC(c1ccc(Cl)cc1)c1ccc(Cl)cc1", "Potency": "1.93 µM (active)"}
{"smiles": "Oc1ccc2c3c1O[C@H]1[C@@H](O)C=C[C@H]4[C@H](C2)NCC[C@@]341", "Potency": "inactive"}
{"smiles": "CN1CSC(=S)N(C)C1", "Potency": "5.42 µM (active) and 5.43 µM (active)"}
{"smiles": "CC1COC(Cn2cncn2)(c2ccc(Oc3ccc(Cl)cc3)cc2Cl)O1", "note": "(stereo not given)", "Potency": "0.686 µM (active)"}
{"smiles": "COc1ccc(OC)c(C[C@H](C)N)c1", "Potency": "inactive"}
{"smiles": "N#CC1(N2CCCCC2)CCCCC1", "Potency": "inactive"}
{"smiles": "C[C@@H](Cc1ccccc1)NCCC(c1ccccc1)c1ccccc1", "Potency": "5.07 µM (active)"}
{"smiles": "O=S(=O)(O)c1cc(O)ccc1O", "Potency": "inactive"}
{"smiles": "ClC1=C(Cl)[C@]2(Cl)[C@@H]3[C@@H](Cl)[C@H]4O[C@H]4[C@@H]3C1(Cl)C2(Cl)Cl", "Potency": "34.4 µM (active)"}
{"smiles": "CN1[C@@H]2CC[C@H]1CC(OC1c3ccccc3CCc3ccccc31)C2", "note": "(stereo not given in full)", "Potency": "10.1 µM (active)"}
{"smiles": "CCCCC[C@@H](O)C1C(=O)OC(C)[C@H](O)/C=C/C=C/C=C/C=C/C=C(\\C)C(O)C(O)C(O)C[C@H](O)C[C@H](O)C[C@H](O)C[C@H](O)C[C@@H]1O", "note": "(stereo not given in full)", "Potency": "inactive"}
{"smiles": "Cc1nnc2n1-c1ccc(Cl)cc1C(c1ccccc1Cl)=NC2", "Potency": "inactive"}
{"smiles": "CCCC(C)(COC(N)=O)COC(=O)NC1CC1", "note": "(stereo not given)", "Potency": "inactive"}
{"smiles": "CN1CCCC(=C(c2cccs2)c2cccs2)C1", "Potency": "inactive"}
{"smiles": "COc1cc(OC)c(OC)cc1C=O", "Potency": "34.3 µM (active)"}
{"smiles": "CNC1(c2ccccc2Cl)CCCCC1=O", "note": "(stereo not given)", "Potency": "inactive"}
{"smiles": "CCC1(CC)C(=O)NC(=O)N(C)C1=O", "Potency": "inactive"}
{"smiles": "O=C1CN(O)C(c2ccccc2)=c2cc(Cl)ccc2=N1", "Potency": "inactive"}
{"smiles": "C[C@H]1CC[C@]2(NC1)O[C@H]1C[C@H]3[C@@H]4CC[C@H]5C[C@@H](O)CC[C@]5(C)[C@H]4CC[C@]3(C)[C@H]1[C@@H]2C", "Potency": "inactive"}
{"smiles": "CN(C)CCCCCCN(C)C", "Potency": "inactive"}
{"smiles": "CCCCCc1cc(O)c2c(c1)OC(C)(C)c1ccc(C)cc1-2", "Potency": "11.9 µM (active)"}
{"smiles": "CCCCNC(C)(C)[P+](=O)O", "Potency": "inactive"}
{"smiles": "CNC(=O)OCC[N+](C)(C)C", "Potency": "inactive"}
{"smiles": "CC(C)(O)[C@@H]1[C@H]2OC(=O)[C@@H]1[C@]1(O)C[C@H]3O[C@]34C(=O)O[C@H]2[C@]14C", "Potency": "inactive"}
{"smiles": "O=C(CCl)c1ccc(Oc2ccc(C(=O)CCl)cc2)cc1", "Potency": "29.8 µM (active)"}
{"smiles": "CC(=O)O[C@H]1C[C@H](O[C@H]2[C@@H](O)C[C@H](O[C@H]3[C@@H](O)C[C@H](O[C@H]4CC[C@@]5(C)[C@H](CC[C@@H]6[C@@H]5C[C@@H](O)[C@]5(C)[C@@H](C7=CC(=O)OC7)CC[C@]65O)C4)O[C@@H]3C)O[C@@H]2C)O[C@H](C)[C@H]1O[C@@H]1O[C@H](CO)[C@@H](O)[C@H](O)[C@H]1O", "Potency": "0.75 µM (active)"}
{"smiles": "C[C@]12C=CC(=O)C=C1CC[C@@H]1[C@@H]2CC[C@]2(C)OC(=O)CC[C@@H]12", "Potency": "inactive"}
{"smiles": "CN[C@@H]1C[C@@H](c2ccc(Cl)c(Cl)c2)c2ccccc21", "Potency": "11.9 µM (active)"}
{"smiles": "C[C@@H]1[C@@H]2Cc3ccc(O)cc3[C@@]1(C)CCN2CC1CC1", "Potency": "inactive"}
{"smiles": "Oc1cccc[c]1[Hg][Cl]", "Potency": "0.75 µM (active)"}
{"smiles": "Clc1ccccc1-c1ccccc1Cl", "Potency": "inactive"}
{"smiles": "c1ccc2c(c1)Sc1ccccc1N2C[C@@H]1CN2CCC1CC2", "Potency": "inactive"}
{"smiles": "C[C@H]1CC[C@]2(NC1)O[C@H]1C[C@H]3[C@@H]4CC[C@H]5C[C@@H](O[C@@H]6O[C@H](CO)[C@H](O[C@@H]7O[C@H](CO)[C@@H](O)[C@H](O[C@@H]8OC[C@@H](O)[C@H](O)[C@H]8O)[C@H]7O[C@@H]7O[C@H](CO)[C@@H](O)[C@H](O)[C@H]7O)[C@H](O)[C@H]6O)CC[C@]5(C)[C@H]4CC[C@]3(C)[C@H]1[C@@H]2C", "Potency": "2.37 µM (active)"}
{"smiles": "CN=C1CN(O)C(c2ccccc2)=c2cc(Cl)ccc2=N1", "Potency": "inactive"}
{"smiles": "C[C@@H]1[C@H](O)[C@@H](C)/C=C/C=C/CC/C=C/C=C/C=C/C=C/[C@H](O[C@H]2O[C@@H](C)[C@H](O)[C@@H](N)[C@H]2O)CC2O[C@](O)(C[C@@H](O)[C@H](O)CC[C@@H](O)C[C@@H](O)C[C@@H](O)CC(=O)O[C@H]1C)C[C@H](O)[C@H]2C(=O)O", "Potency": "inactive"}
{"smiles": "CNC(C)Cc1ccccc1", "note": "(stereo not given)", "Potency": "inactive"}
{"smiles": "CCCC(C)C1(CC)C(=O)NC(=O)NC1=O", "note": "(stereo not given)", "Potency": "inactive"}
{"smiles": "COc1ccc(C(c2ccc(OC)cc2)C(Cl)(Cl)Cl)cc1", "Potency": "44.4 µM (active)"}
{"smiles": "CCC(N)Cc1c[nH]c2ccccc12", "note": "(stereo not given)", "Potency": "inactive"}
